From PubChem BioAssay
DT40 TDP1 no CPT = qHTS for Inhibitors of human tyrosyl-DNA phosphodiesterase 1 (TDP1): qHTS in cells in absence of CPT | DT40 Tdp1-/- hTDP1 cells, no CPT, ATP luminescence, 48 h | Potency, µM (highest dose often 46.2 µM), usual class: inhibitors | 420,000 compounds, 15% hits | AID 686978, 2013; further: nearly all actives have a fitted effect of over 55% in size
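Camptothecin absent (DMSO only). Human TDP1-complemented DT40 knockout cells, 400 cells/well, 37 °C for minimum 48 hr; ATP measured via CellTiter-Glo, 30 min dark incubation, luminescence.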
TDP1 cell CPT = growth inhibition of DT40 Tdp1-/-;hTDP1 cells with camptothecin (screen for TDP1 inhibitors) | Potency, µM (top dose mostly 46.2 µM), actives largely listed as inhibitors | 420,000 compounds, 12% hits | chicken DT40 Tdp1-/-;hTDP1 cells + 20 nM CPT, ATP luminescence, 48 h; further: nearly all actives have a fitted effect of over 55% in size
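Chicken DT40 Tdp1-/- cells stably complemented with human TDP1 were seeded at 400 cells/well in medium containing 20 nM camptothecin, exposed to pin-transferred compounds, and grown at 37 °C for at least 48 hr. Viability was read as ATP luminescence.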
IL-1B inflam inh = blocks inflammasome-driven IL-1 beta release; THP-1 LPS/ATP IL-1B secretion, AlphaLISA, 16 h; stronger effect = lower value; activity change, % at 57.5 µM; 360,000 compounds, 4.7% hits; in the data active means activity change below about -50%; inconclusive means mostly about -30% to -49%
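THP-1 cells pretreated 1 hr with compounds (up to 57.5 uM final), then stimulated with LPS (250 ng/mL final) plus ATP (1.25 mM final); secreted IL-1B measured by AlphaLISA after 16 hr, decreased signal indicating inhibition.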
HT1080-NT tox = kills 2HG-producing HT-1080-NT fibrosarcoma cells. HT-1080-NT fibrosarcoma viability, CellTiter-Glo ATP luminescence, 48 h. Potency, µM (doses to about 46.1 µM), actives largely listed as cytotoxic. 360,000 compounds, 1.6% hits. AID 686970;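 further: NT is the 2HG producing partner of a matched IDH1 knockdown line; nearly all actives have a fitted effect of over 55% in size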
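Toxicity toward the 2HG-producing NT line was scored as %Activity, normalised to DMSO and no-cell wells, from CellTiter-Glo luminescence after 48 hours' treatment.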
12-LOX inh = inhibitors of human 12S-lipoxygenase ALOX12 | P18054 | purified 12hLO, xylenol orange hydroperoxide absorbance | Potency, µM (doses to about 108 µM), usual class: inhibitors | 580,000 compounds, 1.1% hits
Target sequence (P18054 whole entry, looked up): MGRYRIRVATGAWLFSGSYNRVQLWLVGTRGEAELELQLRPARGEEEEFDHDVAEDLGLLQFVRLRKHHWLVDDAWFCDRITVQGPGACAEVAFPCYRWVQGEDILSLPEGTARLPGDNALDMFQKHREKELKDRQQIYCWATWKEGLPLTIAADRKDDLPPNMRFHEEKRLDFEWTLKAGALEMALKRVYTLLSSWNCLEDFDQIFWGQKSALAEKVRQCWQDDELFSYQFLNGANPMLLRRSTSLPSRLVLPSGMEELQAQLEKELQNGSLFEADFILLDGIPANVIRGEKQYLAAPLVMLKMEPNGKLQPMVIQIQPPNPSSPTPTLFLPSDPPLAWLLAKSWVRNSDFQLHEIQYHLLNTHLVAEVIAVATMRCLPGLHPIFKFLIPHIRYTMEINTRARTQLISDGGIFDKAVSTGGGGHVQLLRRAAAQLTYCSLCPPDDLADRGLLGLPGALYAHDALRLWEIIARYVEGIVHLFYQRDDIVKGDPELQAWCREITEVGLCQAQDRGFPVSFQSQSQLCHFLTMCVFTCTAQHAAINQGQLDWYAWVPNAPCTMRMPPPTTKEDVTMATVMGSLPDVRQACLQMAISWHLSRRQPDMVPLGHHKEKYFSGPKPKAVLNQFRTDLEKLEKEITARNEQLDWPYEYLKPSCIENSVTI
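Purified human 12hLO (150 nM final) in 25 mM Hepes, 0.01% Triton X-100, pH 7.0 was preincubated 15 min at room temperature with compound. Then 40 uM arachidonic acid was added, 30 min. Hydroperoxide was read by Fe-XO absorbance ratio 573/405 nm.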
HT1080 IDH1KD tx = kills HT-1080 cells with IDH1 knockdown; HT-1080 IDH1 knockdown viability, ATP luminescence, 48 h; Potency, µM (highest dose often 46.1 µM), most hits filed as cytotoxic; 360,000 compounds, 2% hits
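Luminescent ATP read-out (CellTiter-Glo, 10 min at room temperature) after 48 h compound exposure at 37 °C gave viability of IDH1-knockdown HT-1080 cells. Activity was normalised to DMSO and cell-free wells, then fitted as concentration-response curves.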
Numbers stand for hits; – = inactive; ? = inconclusive; · = no result shown; ! = not confirmed by another sample; [ ] = remark or other dose. The sample as a whole holds a higher share of hits than the screen did. Unless noted, the call rests on the fitted dose curve; in most records, active means well fitted curve in the direction sought with a large enough effect; inconclusive means small, poorly fitted or top-dose-only effect, or another doubt; inactive means no such curve, though single readings can be large; an effect the other way counts as inactive or inconclusive.

SMILES	DT40 TDP1 no CPT	TDP1 cell CPT	IL-1B inflam inh	HT1080-NT tox	12-LOX inh	HT1080 IDH1KD tx
COCC1CN(C2CCC2)CC12CCN(C(=O)Cc1ccccc1)CC2 (configuration not stated)	·	·	·	·	–	·
CC(C)(C)c1ccc(/C=N/Nc2nncn2N)cc1	–	–	–	–	–	?
Cc1ccc(NC(=O)CS(=O)CC(=O)Nc2ccc(N3CCOCC3)cc2)cc1Cl (configuration not stated)	29µM	21µM	–	?	?	–
CC1(C)CC(=O)C(/C=N/n2c(C(F)(F)F)nc3ccccc3c2=O)=C(O)C1	?	16µM	–	–	–	?
CCC[C@@H]1CCCO[C@@](C(=O)NCc2ccc(S(C)(=O)=O)cc2)(C(F)(F)F)C1	?	29µM	–	–	–	–
O=C(C[n+]1ccccc1)c1cccc([N+](=O)[O-])c1	–	–	·	·	·	·
COc1ccc(C)cc1NC(=O)CSc1nc2ccccc2nc1N1CCOCC1	23µM	?	·	·	–	·
CC(=O)c1ccc(NC(=O)CSc2ccc3nc(-c4ccccc4)cn3n2)cc1	26µM	?	·	·	–	·
CC(=O)N1C(=O)CC(C)N(C(C)=O)c2ccc([N+](=O)[O-])cc21 (configuration not stated)	–	–	–	–	–	–
CN1C[C@@H]2[C@@H]3C(=O)N(Cc4ccccc4)C(=O)[C@@H]3[C@](Cc3ccccc3)(C1=O)N2C(=O)c1ccc(F)cc1	–	–	–	–	–	–
CCc1cccc2cc3c(N)c(C(=O)Nc4ccc(S(=O)(=O)N5CCCC5)cc4)sc3nc12	8.2µM	?	–	–	?	–
CCNC(=O)COC(=O)c1ccc(NS(=O)(=O)c2ccc3c(c2)OCCO3)cc1	–	–	–	–	–	–
CC1CC(C)CN(c2oc(-c3ccccc3F)nc2C#N)C1 (configuration not stated)	?	?	–	–	–	–
O=C(COc1ccccc1C(=O)N/N=C\c1ccc(O)c(O)c1)N/N=C/c1ccc(O)c(O)c1	?	16.4µM	–	–	·	–
COc1ccccc1CCC(=O)N1CCC2(CC1)CC(O)CCO2 (configuration not stated)	·	·	·	·	–	·
N#CC1=C(N)SC(N)=C(C#N)C1c1cccc(O)c1	?	23µM	–	–	32µM	–
O=C(c1ccc(COc2ccc(Cl)cc2)cc1)N1CCCCC1	?	?	-62.9	–	–	–
O[C@H]1CC[C@@H](Cc2cc(-c3ccc(F)cc3)on2)O[C@@H]1CNC1CCCCC1	·	·	·	·	–	·
Cc1ccc(NC(NC(=O)c2ccc(C(C)(C)C)cc2)C(Cl)(Cl)Cl)cc1C (configuration not stated)	·	·	·	·	–	·
CCOc1ccc(C(=O)Nc2ccc(S(=O)(=O)N(Cc3ccccc3)c3ccccc3)cc2)cc1	5.17µM	5.8µM	·	·	–	·
Cn1nc(C(F)(F)F)c(-c2ccc(F)cc2)c1NC(=O)Nc1ccc(F)cc1	15µM	16µM	·	23µM	–	?
CN(CC(=O)Nc1ccc(F)c(Cl)c1)S(=O)(=O)c1cccc2nsnc12	18µM	21µM	–	–	–	–
COc1ccc(NC(=O)c2nnn(-c3cc(Cl)ccc3OC)c2C)cc1	·	·	·	·	–	·
COc1ccc(C#Cc2c[nH]c(=O)c3cncnc23)cc1OC	–	–	·	–	·	–
CCn1ncc(C(=O)N[C@@H]2CN(c3ncccn3)C[C@H]2CO)c1C	·	·	·	·	–	·
SMILES	DT40 TDP1 no CPT	TDP1 cell CPT	IL-1B inflam inh	HT1080-NT tox	12-LOX inh	HT1080 IDH1KD tx
CCCCN(CC)Cc1ccc(CNC(=O)Nc2ccc(Cl)cc2)o1	5.8µM	3.3µM	-62	?	?	?
Cc1nn(CC(=O)NCCc2ccccc2)c(=O)c2nn(-c3ccccc3)c(C)c12	–	–	·	·	–	·
N#Cc1ccc(C(=O)/C=C/c2cc3ccccc3nc2N2CCOCC2)cc1	·	·	·	·	11µM	·
O=C(Nc1nnc(-c2ccc(F)cc2)o1)c1cc(Cl)sc1Cl	21µM	26µM	–	–	–	–
c1ccc(CSc2ccc3nnc(-c4ccccn4)n3n2)cc1	21µM	?	–	–	–	–
O=C(Cc1cccc(C(F)(F)F)c1)N1CCCc2ncc(C(=O)N3CCCC[C@@H]3c3ccccc3)cc21	·	·	·	·	–	·
COCc1cc(CN2CCN(C)CC2)c(O)c2ncccc12	3.3µM	4.1µM	–	?	–	?
CCOC(=O)c1cnc2c(ccc3ccccc32)c1NCCO	20.6µM	?	?	–	–	?
Cc1cccc(C)c1NC(=O)C(c1ccnc2ccccc12)N1CCN(C)CC1 (configuration not stated)	18µM	?	–	–	–	–
COc1ccc(Cl)cc1C(=O)NNC(=O)C1CCCO1 (configuration not stated)	–	–	–	–	–	–
O=[N+]([O-])c1cc(S(=O)(=O)N2CCCCCC2)ccc1F	10µM	7.3µM	?	?	–	?
Cc1ccc(C)c(N2CCN(S(=O)(=O)c3ccc(-c4cnc(C5CC5)o4)cc3)CC2)c1	9.2µM	14.6µM	·	·	–	·
CCC(C)Sc1ccc(-c2nc3cc(C)ccn3c2NC2CCCCC2)cc1 (configuration not stated)	15µM	23µM	-66!	21µM	35µM!	?
C/C(=N\Nc1nc(C(C)(C)C)cs1)c1ccccc1	23.1µM	23.1µM	–	–	?	–
CC(=O)c1sc(C(C)(C)C)cc1NC(=O)/C=C/C(=O)O	?	–	-95.9	–	–	–
Cn1nc2n(c1=O)CCN(C(=O)c1ccc(F)cc1Cl)CC2	·	·	·	·	–	·
O=C(C1CCCC1)N1CC2(CCCN2CC2CC2)Cc2ccccc21 (configuration not stated)	·	·	·	·	–[6.33 µM]	·
O=C(O)c1ccc(-c2nc3ccccc3[nH]2)cc1	–	–	–	–	–	–
COc1ccc(CN2C(=O)COC[C@H]2C(=O)N2CCC(C)CC2)c(OC)c1	·	·	·	·	–	·
CC1C(=O)N(Cc2cn(Cc3ccco3)nn2)CCS(=O)(=O)N1Cc1ccc(-c2ccc(F)cc2)cc1 (configuration not stated)	?	?	–	–	?	–
O=C(c1cc2nc(-c3ccco3)cc(C(F)(F)F)n2n1)N1CCN(c2ccc(F)cc2)CC1	?	?	-76	?	–	?
Cc1ccc(C)c(S(=O)(=O)NCc2ccc(C(=O)N3CCCCC3C)cc2)c1 (configuration not stated)	23µM	?	–	–[9.24 µM]	–	–
